From PubChem BioAssay (NCI) come the findings set out here.

The panel holds about 83,000 compounds, 20% with a hit somewhere; the sample as a whole holds those more often.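 Values shown are percent growth following 48 h exposure of cells in 96-well plates to a single concentration of compound; below 10 was considered active.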 Values without a mark were called inactive. Calls of active or inactive are those of the source.

Some test systems named below: DU-145 prostate; K-562 leukemia; MALME-3M melanoma; MDA-MB-231 breast; RXF 393 renal; SF-268 CNS; SF-295 CNS; SF-539 CNS; UACC-257 melanoma; M14 melanoma; HCT-15 colon; HT29 colon; SNB-75 CNS; SNB-19 CNS; U251 CNS; PC-3 prostate; SK-MEL-5 melanoma; UACC-62 melanoma; LOX IMVI melanoma; SK-MEL-28 melanoma.
What all share (assay): NCI-60 one-dose screen, 48 h (100 = growth as untreated, 0 = no growth, -100 = all killed)
What all share (details): 10 µM unless noted

For the compound `CCN1CCN(CCNc2nccc(-c3c(-c4ccc(F)c(OC)c4)nc4sccn34)n2)S1(=O)=O`, the growth is 84.1% in the assay on DU-145 prostate; 54.4% in the assay with K-562 leukemia; -7.64% (active) in the assay with MALME-3M melanoma; 50.8% in the assay on MDA-MB-231 breast; 45% in the assay with RXF 393 renal; 79% in the assay with SF-268 CNS. Moreover, the growth in the assay with SF-295 CNS is 90.5%; with SF-539 CNS, 99.1%; in the assay on UACC-257 melanoma, 30.7%; with M14 melanoma, 20.7%; in the assay on HCT-15 colon, 94.6%; with HT29 colon, 73.1%. The growth with SNB-75 CNS was 74%; in the assay with SNB-19 CNS, 93%; in the assay with U251 CNS, 76.8%; in the assay with PC-3 prostate it was 74.1%; in the assay on SK-MEL-5 melanoma it was 41.4%; with UACC-62 melanoma it was 15.5%. Besides, the growth with LOX IMVI melanoma is 40.3%; in the assay with SK-MEL-28 melanoma, 27.2%.

Regarding `Cc1ccc(NC(=O)Cn2c(Br)nc3c2c(=O)n(C)c(=O)n3C)cc1`, the growth with DU-145 prostate was 44.1%; with K-562 leukemia, 51.6%; in the assay on MALME-3M melanoma, -36% (active); in the assay on MDA-MB-231 breast, -19.2% (active); with RXF 393 renal, -3.2% (active); in the assay with SF-268 CNS, 56.1%. For the same compound, the growth was 0.92% (active) with SF-295 CNS; 1.55% (active) with SF-539 CNS; 62.2% in the assay with UACC-257 melanoma; 43.1% with M14 melanoma; 45.8% with HCT-15 colon; 55.2% in the assay on HT29 colon. Further, the growth with SNB-75 CNS is 5.65% (active); in the assay with SNB-19 CNS it was 50.7%; with U251 CNS, 4.05% (active); in the assay with PC-3 prostate, 30.3%; in the assay on SK-MEL-5 melanoma it was 25.6%; with UACC-62 melanoma, 45.5%. Further, the results for the growth in the assay on LOX IMVI melanoma and in the assay with SK-MEL-28 melanoma were -9.57% (active) and 52%, respectively.

On to `O=C(O)COc1ccc(Cl)c(Cl)c1`, for which the growth in the assay with DU-145 prostate was 126%; in the assay on K-562 leukemia it was 109%; with MALME-3M melanoma it was 124%; in the assay on MDA-MB-231 breast, 115%; in the assay with RXF 393 renal, 108%; with SF-268 CNS it was 117%. The growth in the assay with SF-295 CNS was 103%; in the assay on SF-539 CNS, 104%; with UACC-257 melanoma, 104%; in the assay with M14 melanoma it was 112%; with HCT-15 colon, 111%; in the assay with HT29 colon, 112%. Moreover, the growth in the assay with SNB-75 CNS is 107%; in the assay with SNB-19 CNS, 117%; in the assay with U251 CNS it was 108%; in the assay on PC-3 prostate it was 100%; in the assay with SK-MEL-5 melanoma, 105%; in the assay with UACC-62 melanoma, 104%. Besides, the growth is 97.9% in the assay with LOX IMVI melanoma and 116% in the assay on SK-MEL-28 melanoma.

Regarding `Clc1c(Cl)[n+](Cc2ccc3ccccc3c2)cn1Cc1ccc2ccccc2c1`, the growth in the assay on DU-145 prostate is 32.6%; with K-562 leukemia, -3.01% (active); with MALME-3M melanoma, -14.1% (active); with MDA-MB-231 breast it was 7.04% (active); with RXF 393 renal, -7.52% (active); with SF-268 CNS, 20.8%. Moreover, the growth is 45.6% in the assay on SF-295 CNS; 58.6% in the assay with SF-539 CNS; -37.7% (active) in the assay with UACC-257 melanoma; -31.9% (active) in the assay with M14 melanoma; 75.1% in the assay with HCT-15 colon; -69.4% (active) in the assay on HT29 colon. The growth in the assay on SNB-75 CNS is 10.3%; in the assay on SNB-19 CNS, 26.8%; in the assay on U251 CNS it was -82.6% (active); in the assay with PC-3 prostate, 3.79% (active); in the assay with SK-MEL-5 melanoma, -79.7% (active); in the assay on UACC-62 melanoma it was -42.8% (active). In addition, the results for the growth in the assay on LOX IMVI melanoma and in the assay on SK-MEL-28 melanoma were -21.4% (active) and 16.1%, respectively.

On to `CCn1cc(CNc2ccc(C(=O)Nc3cc4cc(OC)c(OC)cc4c(C)n3)cc2)cn1`, for which the growth was 67.2% with DU-145 prostate; 30.8% with K-562 leukemia; 54.6% in the assay on MALME-3M melanoma; 79.6% in the assay on MDA-MB-231 breast; 80.4% in the assay on RXF 393 renal; 60.6% with SF-268 CNS. In addition, the growth in the assay on SF-295 CNS was 60.4%; in the assay with SF-539 CNS, 70.5%; in the assay with UACC-257 melanoma, 56.2%; in the assay with M14 melanoma, 48.8%; in the assay on HCT-15 colon, 26.3%; with HT29 colon, 56.6%. Besides, the growth was 65.2% in the assay with SNB-75 CNS; 84.1% with SNB-19 CNS; 65.2% in the assay with U251 CNS; 15.3% in the assay on PC-3 prostate; 10.3% in the assay with SK-MEL-5 melanoma; 33.5% in the assay with UACC-62 melanoma. In addition, the growth is 46.1% with LOX IMVI melanoma and 70.5% in the assay with SK-MEL-28 melanoma.

Turning to `COc1cccc(NCc2nnc(Nc3ccc(Cl)cc3)c3ccccc23)c1`, the growth with DU-145 prostate is 8.3% (active); in the assay with K-562 leukemia, 2.2% (active); in the assay on MALME-3M melanoma, -22% (active); in the assay on MDA-MB-231 breast it was -27.1% (active); in the assay on RXF 393 renal it was -11.6% (active); in the assay with SF-268 CNS it was 2.52% (active). In addition, the growth with SF-295 CNS is -22.6% (active); in the assay on SF-539 CNS, -10.2% (active); in the assay on UACC-257 melanoma it was -39.7% (active); in the assay with M14 melanoma, -15.7% (active); in the assay with HCT-15 colon it was -18.1% (active); with HT29 colon, -21% (active). In addition, the growth was -6.06% (active) with SNB-75 CNS; 17.8% in the assay with SNB-19 CNS; -56.2% (active) with U251 CNS; -13.6% (active) with PC-3 prostate; -98.5% (active) in the assay with SK-MEL-5 melanoma; -29.2% (active) with UACC-62 melanoma. In addition, the growth with LOX IMVI melanoma was -58.7% (active); with SK-MEL-28 melanoma, -16.1% (active).

Regarding `COc1cc(/C=C2\CN(S(=O)(=O)c3ccccc3)C/C(=C\c3cc(CN4CCCCC4)c(O)c(OC)c3)C2=O)cc(CN2CCCCC2)c1O`, the growth was -93% (active) in the assay with DU-145 prostate; -9.62% (active) in the assay with K-562 leukemia; -77.6% (active) with MALME-3M melanoma; -67.8% (active) in the assay with MDA-MB-231 breast; -88.3% (active) with RXF 393 renal; -20.7% (active) in the assay with SF-268 CNS. The growth in the assay on SF-295 CNS was 76.5%; in the assay on SF-539 CNS, -84.6% (active); in the assay with UACC-257 melanoma, 83.8%; in the assay with M14 melanoma, -75.2% (active); in the assay on HCT-15 colon it was -73.8% (active); in the assay on HT29 colon it was -66.7% (active). The growth in the assay with SNB-75 CNS is -91.7% (active); with SNB-19 CNS, -30.1% (active); in the assay on U251 CNS it was -76.7% (active); in the assay with PC-3 prostate it was -36.3% (active); with SK-MEL-5 melanoma, -94.8% (active); in the assay with UACC-62 melanoma it was 71%. In addition, the growth is -87% (active) in the assay on LOX IMVI melanoma and -90.3% (active) in the assay on SK-MEL-28 melanoma.
